The text below walks through data of PubChem BioAssay (NCATS).

The structures appear in SMILES notation. Several values for one entry are separate records, joined by “and”; a condition that tells them apart may be missing. Equal values may be shown once. Records with an inconclusive call do not appear. The source holds several records for some structures; these can differ, active in one and inactive in another. Activity calls are given as the source filed them. The call rests on the fitted dose curve; in most records, active means well fitted inhibition curve with a large enough effect; inconclusive means small, poorly fitted or top-dose-only effect; inactive means no such curve, though single readings can be large or run the other way.
On the % scale 0 is the no-effect control and ±100 the full control effect; potency means the concentration at half of the fitted maximal effect.

The nature of the test: Primary qHTS for inhibitors of nuclear receptor binding SET domain protein 2 (NSD2) in an RCH-ACV wild type WT cells (2C) (AID 1645877). Further: nearly all actives have a fitted effect of over 70% in size. To be noted: RCH-ACV (leukaemia line) NSD2 WT (2C) viability, CellTiter-Glo, 72 h; series mostly up to 44.9 µM; activity change, negative = cell killing: at the top concentration. For orientation: Quantitative high-throughput screening tests each substance at several concentrations.
In the case of `CCOC(=O)c1c(CSc2ccccc2)n(C)c2cc(Br)c(O)c(CN(C)C)c12`, the Potency is 20.9 µM (active).

`OC(c1cc(C(F)(F)F)nc2c(C(F)(F)F)cccc12)C1CCCCN1` (stereo unspecified): the Potency is 13.2 µM (active).

Turning to `CC[C@H](CC#N)OC(=O)N[C@@H](C)c1cccc(NC(=O)Nc2ccc(-c3cnco3)c(OC)c2)c1`, the Potency is 0.23 µM (active).

For the compound `CC(C)Oc1cc(Nc2nc(N[C@@H](C)c3ccc(F)cn3)ncc2Cl)[nH]n1`, the Potency was 9.34 µM (active) and 6.51 µM (active).

With `COc1nccc(-c2c(-c3ccc(F)cc3)ncn2C2CCNCC2)n1`, the Potency was 18.6 µM (active).

As to `C[C@@H](N)c1ccc(C(=O)Nc2ccnc3[nH]ccc23)cc1`, the Potency is 4.17 µM (active).

In the case of `CCc1cccc(CC)c1NC(=O)N1Cc2[nH]nc(NC(=O)c3ccc(N4CCN(C)CC4)cc3)c2C1`, the Potency is 409 nM (active) and 468 nM (active).

Take `N#Cc1c(N(CC(=O)O)CC(=O)O)sc(C(=O)O)c1CC(=O)O`: the “activity change, negative = cell killing” value is 1.68% (inactive).

For `CN(C)CCOc1cc(-c2cn[nH]c2)ccc1NC(=O)C1COc2ccccc2O1` (stereo unspecified), the Potency is 4.59 µM (active).

As to `Cc1ccc(C(=O)N(CCCN)[C@@H](c2nc3cc(Cl)ccc3c(=O)n2Cc2ccccc2)C(C)C)cc1`, the Potency is 0.0132 µM (active).

As to `COC(=O)Nc1ccc(-c2nc(N3CCOCC3)c3cnn(C4CCN(C(=O)OC)CC4)c3n2)cc1`, the Potency was 0.742 µM (active).

For `Cc1nc(NC(=O)N2CCC[C@@H]2C(N)=O)sc1-c1csc(C(C)(C)C)n1`, the Potency is 7.31 µM (active).

As for `COc1c(C)cnc(Cn2cnc3c(Cl)nc(N)nc32)c1C`, the Potency is 0.263 µM (active).

Regarding `O=C(Nc1ncc(SCCN2CCCC2)s1)[C@]1(c2ccc(S(=O)(=O)C3CC3)cc2)C[C@@H]1C1CCCCC1`, the Potency was 14.6 µM (active).

`O=C1CCCC(=O)C1C(=O)c1ccc(C(F)(F)F)cc1[N+](=O)[O-]`: the “activity change, negative = cell killing” value is -1.66% (inactive).

With `CN(C)CCN(C)C(=O)c1ccc(NC(=O)Nc2ccc(-c3nc(N4CCOCC4)c4ccn(CC(F)(F)F)c4n3)cc2)cc1`, the Potency was 0.0186 µM (active).

Consider `Cc1nn(Cc2ccccc2Cl)c(C)c1CN(C)CC(O)COc1ccc(Cl)cc1` (stereo unspecified), for which the Potency is 14.8 µM (active).

With `C[C@@H]1C[C@H]2[C@@H]3CCC4=CC(=O)C=C[C@]4(C)[C@@]3(F)[C@@H](O)C[C@]2(C)[C@@]1(O)C(=O)CO`, the Potency was 0.0332 µM (active).

Turning to `CC(C)C[C@H](NC(=O)c1cc2ccccc2s1)C(=O)N1CCN(C(=O)[C@H](CO)NS(=O)(=O)c2ccc(Cl)cc2Cl)CC1`, the Potency is 20.9 µM (active).

Turning to `CC[C@H](C=C[C@@H](C)[C@H]1CC[C@H]2[C@@H]3CC=C4C[C@@H](O)CC[C@]4(C)[C@@H]3CC[C@]12C)C(C)C`, the “outcome” value is “inactive [at 17.3 µM]”.

Turning to `Cc1ccc(S(=O)(=O)OCC(=O)Nc2ccc(C(=O)O)c(O)c2)cc1`, the outcome was inactive.

Regarding `CC(C)(OCc1nn(Cc2ccccc2)c2ccccc12)C(=O)O`, the compound was called inactive.

`Cn1cnc(-c2cc3nccc(Oc4ccc(NC(=S)NC(=O)Cc5ccccc5)cc4F)c3s2)c1`: the Potency was 5.78 µM (active) and 3.32 µM (active).

Regarding `COc1cc2nccc(Oc3ccc(NC(=O)Nc4ccc(F)cc4F)c(F)c3)c2cc1OC`, the Potency is 2.35 µM (active).

`N[C@@H](CC(=O)N1CCn2c(nnc2C(F)(F)F)C1)Cc1cc(F)c(F)cc1F`: the “activity change, negative = cell killing” value was 7.38% (inactive).

On to `CN(C)S(=O)(=O)c1ccc2c(c1)C(=Cc1cc3c([nH]1)CCCC3)C(=O)N2`, for which the Potency is 2.95 µM (active).

In the case of `Cc1cc2c(cc1C1(c3ccc(C(=O)O)cn3)CC1)C(C)(C)CCC2(C)C`, the result was inactive.

As for `O=S(=O)(O)c1ccc2cc(N=Nc3cc(S(=O)(=O)O)c4cccnc4c3O)ccc2c1`, the “activity change, negative = cell killing” value is -21.3% (inactive).

Turning to `O=c1[nH]nc(OCCCc2ccc(Cl)cc2)c(NCc2cccnc2)c1Br`, the Potency is 9.16 µM (active).

Turning to `COc1ccc(CCN(C)CCCOc2ccc(S(=O)(=O)c3[nH]c4ccccc4c3C(C)C)cc2)cc1OC`, the Potency is 16.6 µM (active).

On to `N#CC1(c2cccc(C(=O)Nc3cc(Oc4ccc5nc(NC(=O)C6CC6)sc5n4)ccc3F)c2Cl)CC1`, for which the Potency is 3.65 µM (active) and inactive.

Regarding `CC1=C[C@@H]2[C@@H]([C@@H](O)C[C@@]3(C)[C@H]2C[C@@H](C)[C@]3(O)C(=O)CO)[C@@]2(C)Cc3cnn(-c4ccccc4)c3C=C12`, the Potency was 0.0026 µM (active).

`COc1ccc(-c2nc3ccc(C4=NNC(=O)CC4C)cc3[nH]2)cc1` (stereo unspecified): the Potency was 5.96 µM (active) and 11.8 µM (active).

As for `Cc1cccc(-c2[nH]c(C(C)(C)C)nc2-c2ccc3c(c2)OCO3)n1`, the Potency is 4.11 µM (active) and 4.17 µM (active).

As to `CN[C@@H]1CN(c2ccc3c(=O)c(C(=O)O)cn(-c4nccs4)c3n2)C[C@@H]1OC`, the Potency was 0.0645 µM (active).

As to `CN(C)c1nc(Cc2ccc(NC(=O)c3ccc(C(F)(F)F)cc3)cc2)nc(N(C)C)c1CC(=O)O`, the compound was classed as inactive.
